According to ChEMBL document CHEMBL1961873, “Compounds: GSK PKIS; Assays: Nanosyn kinase panel” (2012):

What was measured:
[1] = system: Epidermal growth factor receptor (Homo sapiens), P00533 [T790M]; conditions: at 1 µM
[2] = system: Epidermal growth factor receptor (Homo sapiens), P00533 [L858R,T790M]; conditions: at 0.1 µM
[3] = system: Epidermal growth factor receptor (Homo sapiens), P00533 [L858R,T790M]; conditions: at 1 µM
[4] = target: Ephrin type-A receptor 2 (Homo sapiens) (UniProt P29317); conditions: at 0.1 µM
[5] = target: Ephrin type-A receptor 2 (Homo sapiens) (UniProt P29317); conditions: at 1 µM
[6] = target: T1, Ephrin type-A receptor 3 (Homo sapiens) (UniProt P29320); conditions: at 0.1 µM
T1 sequence (whole entry): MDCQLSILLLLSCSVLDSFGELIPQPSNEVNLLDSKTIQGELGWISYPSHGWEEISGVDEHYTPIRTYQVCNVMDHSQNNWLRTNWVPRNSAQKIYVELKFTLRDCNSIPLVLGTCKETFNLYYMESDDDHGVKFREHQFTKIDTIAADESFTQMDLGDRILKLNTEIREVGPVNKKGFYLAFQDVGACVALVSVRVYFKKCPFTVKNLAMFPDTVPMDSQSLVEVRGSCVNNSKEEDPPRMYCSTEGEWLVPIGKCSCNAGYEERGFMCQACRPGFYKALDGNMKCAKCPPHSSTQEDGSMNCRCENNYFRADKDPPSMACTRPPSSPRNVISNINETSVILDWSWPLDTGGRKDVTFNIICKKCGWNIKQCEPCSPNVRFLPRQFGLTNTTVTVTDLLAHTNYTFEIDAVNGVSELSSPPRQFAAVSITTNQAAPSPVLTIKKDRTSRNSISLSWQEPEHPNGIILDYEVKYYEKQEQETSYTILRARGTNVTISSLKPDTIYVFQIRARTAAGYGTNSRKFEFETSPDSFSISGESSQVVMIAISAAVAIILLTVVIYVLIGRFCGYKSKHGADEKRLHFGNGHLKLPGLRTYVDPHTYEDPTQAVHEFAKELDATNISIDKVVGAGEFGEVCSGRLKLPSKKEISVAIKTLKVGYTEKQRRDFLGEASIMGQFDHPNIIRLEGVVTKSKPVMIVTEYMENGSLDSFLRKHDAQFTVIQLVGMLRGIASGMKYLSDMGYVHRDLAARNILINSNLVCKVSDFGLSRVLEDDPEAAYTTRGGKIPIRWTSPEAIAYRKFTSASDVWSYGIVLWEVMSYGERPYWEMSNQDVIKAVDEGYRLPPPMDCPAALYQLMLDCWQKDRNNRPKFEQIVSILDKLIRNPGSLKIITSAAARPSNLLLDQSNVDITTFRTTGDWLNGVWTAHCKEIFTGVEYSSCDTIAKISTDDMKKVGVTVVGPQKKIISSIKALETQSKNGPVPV

[7] = target: T1, Ephrin type-A receptor 3 (Homo sapiens); conditions: at 1 µM
[8] = target: Ephrin type-A receptor 4 (Homo sapiens) (UniProt P54764); conditions: at 0.1 µM
[9] = target: Ephrin type-A receptor 4 (Homo sapiens) (UniProt P54764); conditions: at 1 µM
[10] = target: T2, Ephrin type-B receptor 2 (Homo sapiens) (UniProt P29323); conditions: at 0.1 µM
T2 sequence (whole entry): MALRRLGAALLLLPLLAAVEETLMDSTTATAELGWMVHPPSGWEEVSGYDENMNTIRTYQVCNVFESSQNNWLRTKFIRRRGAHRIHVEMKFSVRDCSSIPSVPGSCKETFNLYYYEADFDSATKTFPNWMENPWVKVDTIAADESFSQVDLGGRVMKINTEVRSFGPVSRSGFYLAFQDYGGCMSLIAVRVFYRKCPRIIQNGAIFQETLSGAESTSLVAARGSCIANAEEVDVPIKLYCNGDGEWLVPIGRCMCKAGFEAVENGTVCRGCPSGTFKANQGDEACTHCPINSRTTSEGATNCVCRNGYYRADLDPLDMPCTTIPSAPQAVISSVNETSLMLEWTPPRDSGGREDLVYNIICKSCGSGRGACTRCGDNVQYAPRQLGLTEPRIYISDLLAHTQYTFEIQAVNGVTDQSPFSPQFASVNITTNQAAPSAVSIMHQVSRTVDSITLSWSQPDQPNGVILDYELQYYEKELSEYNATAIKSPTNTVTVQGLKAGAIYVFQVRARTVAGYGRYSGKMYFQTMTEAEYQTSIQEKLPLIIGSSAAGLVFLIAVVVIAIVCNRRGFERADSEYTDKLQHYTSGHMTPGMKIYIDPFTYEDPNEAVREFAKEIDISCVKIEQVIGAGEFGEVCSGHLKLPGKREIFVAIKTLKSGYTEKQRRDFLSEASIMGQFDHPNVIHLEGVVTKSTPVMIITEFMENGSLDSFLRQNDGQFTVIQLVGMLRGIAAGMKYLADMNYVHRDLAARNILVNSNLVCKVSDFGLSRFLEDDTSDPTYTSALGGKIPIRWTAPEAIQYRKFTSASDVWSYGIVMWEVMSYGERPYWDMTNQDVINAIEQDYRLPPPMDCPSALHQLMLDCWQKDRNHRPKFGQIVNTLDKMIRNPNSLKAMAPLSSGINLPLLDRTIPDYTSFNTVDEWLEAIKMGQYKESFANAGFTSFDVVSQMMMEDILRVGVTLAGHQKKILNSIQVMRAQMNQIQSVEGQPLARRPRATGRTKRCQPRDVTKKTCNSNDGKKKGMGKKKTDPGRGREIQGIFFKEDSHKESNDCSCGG

[11] = target: T2, Ephrin type-B receptor 2 (Homo sapiens); conditions: at 1 µM
[12] = target: T3, Ephrin type-B receptor 3 (Homo sapiens) (UniProt P54753); conditions: at 0.1 µM
T3 sequence (whole entry): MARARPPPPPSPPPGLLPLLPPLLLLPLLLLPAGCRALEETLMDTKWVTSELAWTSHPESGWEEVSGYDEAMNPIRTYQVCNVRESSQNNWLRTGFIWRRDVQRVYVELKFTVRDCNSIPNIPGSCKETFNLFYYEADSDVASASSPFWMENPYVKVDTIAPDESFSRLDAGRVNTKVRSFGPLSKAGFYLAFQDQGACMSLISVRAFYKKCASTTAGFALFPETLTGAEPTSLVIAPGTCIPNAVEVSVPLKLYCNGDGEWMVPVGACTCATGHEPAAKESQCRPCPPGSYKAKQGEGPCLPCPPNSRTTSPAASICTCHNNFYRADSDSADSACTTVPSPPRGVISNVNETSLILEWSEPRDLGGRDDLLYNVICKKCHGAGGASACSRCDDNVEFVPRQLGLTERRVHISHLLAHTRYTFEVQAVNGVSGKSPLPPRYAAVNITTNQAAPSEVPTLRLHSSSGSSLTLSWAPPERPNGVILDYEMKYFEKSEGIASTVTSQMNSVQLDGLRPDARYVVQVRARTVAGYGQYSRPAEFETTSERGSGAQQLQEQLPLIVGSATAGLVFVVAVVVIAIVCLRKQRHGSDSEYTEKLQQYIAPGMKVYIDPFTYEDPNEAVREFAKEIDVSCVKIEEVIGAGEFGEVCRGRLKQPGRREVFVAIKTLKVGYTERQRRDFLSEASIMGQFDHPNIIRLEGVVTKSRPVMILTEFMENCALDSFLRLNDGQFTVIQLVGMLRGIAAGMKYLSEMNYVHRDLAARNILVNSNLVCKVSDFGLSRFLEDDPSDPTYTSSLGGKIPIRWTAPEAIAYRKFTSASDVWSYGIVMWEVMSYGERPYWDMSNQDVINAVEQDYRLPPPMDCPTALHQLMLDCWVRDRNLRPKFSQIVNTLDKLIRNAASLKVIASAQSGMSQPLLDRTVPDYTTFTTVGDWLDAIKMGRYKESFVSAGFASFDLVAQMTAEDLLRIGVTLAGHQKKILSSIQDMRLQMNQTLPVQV

[13] = target: T3, Ephrin type-B receptor 3 (Homo sapiens); conditions: at 1 µM
[14] = target: T4, Ephrin type-B receptor 4 (Homo sapiens) (UniProt P54760); conditions: at 0.1 µM
T4 sequence (whole entry): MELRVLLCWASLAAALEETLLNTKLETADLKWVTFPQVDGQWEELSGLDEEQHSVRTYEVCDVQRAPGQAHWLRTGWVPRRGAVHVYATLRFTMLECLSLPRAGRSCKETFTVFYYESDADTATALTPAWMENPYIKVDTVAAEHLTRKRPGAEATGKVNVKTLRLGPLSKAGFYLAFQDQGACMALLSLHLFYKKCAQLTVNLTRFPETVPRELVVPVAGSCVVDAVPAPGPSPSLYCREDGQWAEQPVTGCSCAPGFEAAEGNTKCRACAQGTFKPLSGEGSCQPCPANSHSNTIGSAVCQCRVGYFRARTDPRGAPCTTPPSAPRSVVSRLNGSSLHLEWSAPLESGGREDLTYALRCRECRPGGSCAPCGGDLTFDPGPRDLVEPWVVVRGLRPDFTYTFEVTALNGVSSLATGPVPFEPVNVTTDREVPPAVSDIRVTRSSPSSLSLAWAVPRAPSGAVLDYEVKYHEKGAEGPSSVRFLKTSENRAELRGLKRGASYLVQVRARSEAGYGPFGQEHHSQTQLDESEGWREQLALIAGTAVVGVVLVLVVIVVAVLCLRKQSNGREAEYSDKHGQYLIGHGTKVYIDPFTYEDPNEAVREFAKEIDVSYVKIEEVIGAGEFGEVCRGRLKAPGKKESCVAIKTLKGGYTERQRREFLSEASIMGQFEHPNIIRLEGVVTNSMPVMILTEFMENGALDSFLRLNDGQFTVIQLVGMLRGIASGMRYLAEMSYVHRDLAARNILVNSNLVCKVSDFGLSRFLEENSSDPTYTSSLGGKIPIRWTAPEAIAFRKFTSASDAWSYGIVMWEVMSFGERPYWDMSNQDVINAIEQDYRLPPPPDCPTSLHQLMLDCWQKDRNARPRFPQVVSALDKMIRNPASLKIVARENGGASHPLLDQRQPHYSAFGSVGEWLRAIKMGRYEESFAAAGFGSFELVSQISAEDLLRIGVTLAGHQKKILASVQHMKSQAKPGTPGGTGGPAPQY

[15] = target: T4, Ephrin type-B receptor 4 (Homo sapiens); conditions: at 1 µM
[16] = target: Receptor tyrosine-protein kinase erbB-2 (Homo sapiens) (UniProt P04626); conditions: at 0.1 µM
Sequence of Receptor tyrosine-protein kinase erbB-2 (Homo sapiens) (P04626 whole entry): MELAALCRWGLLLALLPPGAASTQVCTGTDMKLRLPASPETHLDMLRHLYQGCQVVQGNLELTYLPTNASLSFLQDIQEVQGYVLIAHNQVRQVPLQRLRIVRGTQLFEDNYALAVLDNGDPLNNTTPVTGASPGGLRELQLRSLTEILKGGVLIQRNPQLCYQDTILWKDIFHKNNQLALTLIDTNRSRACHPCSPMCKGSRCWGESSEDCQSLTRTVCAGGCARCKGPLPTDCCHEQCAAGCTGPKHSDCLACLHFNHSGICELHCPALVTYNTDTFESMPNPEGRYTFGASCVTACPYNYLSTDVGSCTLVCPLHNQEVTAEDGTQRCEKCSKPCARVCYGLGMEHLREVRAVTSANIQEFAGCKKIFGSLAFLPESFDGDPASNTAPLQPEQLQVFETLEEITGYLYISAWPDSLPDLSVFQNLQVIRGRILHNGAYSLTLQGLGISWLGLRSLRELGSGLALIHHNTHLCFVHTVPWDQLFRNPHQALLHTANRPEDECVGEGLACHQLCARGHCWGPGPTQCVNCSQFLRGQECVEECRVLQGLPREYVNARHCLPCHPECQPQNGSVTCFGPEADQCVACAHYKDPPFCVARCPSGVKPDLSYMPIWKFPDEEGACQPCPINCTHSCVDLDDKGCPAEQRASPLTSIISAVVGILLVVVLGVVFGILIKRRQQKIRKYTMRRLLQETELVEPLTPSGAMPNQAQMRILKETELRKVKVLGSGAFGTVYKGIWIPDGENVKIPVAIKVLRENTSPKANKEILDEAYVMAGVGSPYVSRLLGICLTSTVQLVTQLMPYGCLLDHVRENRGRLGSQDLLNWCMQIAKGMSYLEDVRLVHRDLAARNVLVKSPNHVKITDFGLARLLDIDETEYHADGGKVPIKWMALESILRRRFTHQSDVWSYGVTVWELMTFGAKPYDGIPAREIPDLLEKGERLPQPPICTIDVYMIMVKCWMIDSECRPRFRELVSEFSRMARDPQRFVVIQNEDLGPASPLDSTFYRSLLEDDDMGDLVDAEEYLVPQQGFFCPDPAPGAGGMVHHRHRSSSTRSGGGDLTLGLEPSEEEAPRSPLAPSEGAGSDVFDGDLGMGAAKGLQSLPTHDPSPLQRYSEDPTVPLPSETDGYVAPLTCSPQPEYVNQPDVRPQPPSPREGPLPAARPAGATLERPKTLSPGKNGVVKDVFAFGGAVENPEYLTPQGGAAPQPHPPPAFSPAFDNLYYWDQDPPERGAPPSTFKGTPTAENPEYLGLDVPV

[17] = target: Receptor tyrosine-protein kinase erbB-2 (Homo sapiens) (UniProt P04626); conditions: at 1 µM
[18] = target: Receptor tyrosine-protein kinase erbB-4 (Homo sapiens) (UniProt Q15303); conditions: at 0.1 µM
Sequence of Receptor tyrosine-protein kinase erbB-4 (Homo sapiens) (Q15303 whole entry): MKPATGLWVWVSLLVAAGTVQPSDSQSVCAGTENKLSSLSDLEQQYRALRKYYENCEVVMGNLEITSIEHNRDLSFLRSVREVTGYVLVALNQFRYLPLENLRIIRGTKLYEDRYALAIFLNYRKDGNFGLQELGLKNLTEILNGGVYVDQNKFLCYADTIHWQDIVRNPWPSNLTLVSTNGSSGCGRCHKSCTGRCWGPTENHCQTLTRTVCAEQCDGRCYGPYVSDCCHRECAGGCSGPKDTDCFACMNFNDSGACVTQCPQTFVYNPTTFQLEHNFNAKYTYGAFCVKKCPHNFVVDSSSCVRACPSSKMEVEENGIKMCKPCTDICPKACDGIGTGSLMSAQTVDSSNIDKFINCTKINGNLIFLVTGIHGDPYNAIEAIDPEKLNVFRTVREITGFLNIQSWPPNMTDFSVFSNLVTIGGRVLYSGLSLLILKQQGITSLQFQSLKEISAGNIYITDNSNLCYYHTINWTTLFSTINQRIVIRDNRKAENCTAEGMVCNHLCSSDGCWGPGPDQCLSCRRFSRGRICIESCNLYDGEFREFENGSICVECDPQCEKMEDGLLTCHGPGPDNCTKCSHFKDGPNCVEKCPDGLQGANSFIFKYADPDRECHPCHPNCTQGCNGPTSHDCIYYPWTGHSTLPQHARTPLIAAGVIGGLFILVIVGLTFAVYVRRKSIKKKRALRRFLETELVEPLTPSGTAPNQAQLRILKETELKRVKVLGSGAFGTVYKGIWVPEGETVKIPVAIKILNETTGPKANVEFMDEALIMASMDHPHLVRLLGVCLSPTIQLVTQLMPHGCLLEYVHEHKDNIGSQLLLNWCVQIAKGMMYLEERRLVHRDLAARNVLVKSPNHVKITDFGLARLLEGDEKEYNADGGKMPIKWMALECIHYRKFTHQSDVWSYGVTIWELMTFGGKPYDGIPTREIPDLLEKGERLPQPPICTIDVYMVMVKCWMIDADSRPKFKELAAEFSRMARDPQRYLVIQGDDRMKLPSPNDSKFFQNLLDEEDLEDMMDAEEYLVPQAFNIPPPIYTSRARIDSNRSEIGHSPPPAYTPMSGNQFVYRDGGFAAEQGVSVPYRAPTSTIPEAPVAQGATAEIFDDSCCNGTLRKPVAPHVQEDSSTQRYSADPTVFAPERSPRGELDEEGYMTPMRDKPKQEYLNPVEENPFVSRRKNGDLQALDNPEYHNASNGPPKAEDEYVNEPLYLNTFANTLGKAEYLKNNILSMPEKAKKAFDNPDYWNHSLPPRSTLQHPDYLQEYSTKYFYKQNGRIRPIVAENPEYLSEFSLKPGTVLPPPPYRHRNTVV

[19] = target: Receptor tyrosine-protein kinase erbB-4 (Homo sapiens) (UniProt Q15303); conditions: at 1 µM
[20] = target: Tyrosine-protein kinase Fer (Homo sapiens) (UniProt P16591); conditions: at 0.1 µM;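 note: reported figures are averaged percent inhibition of FER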
Sequence of Tyrosine-protein kinase Fer (Homo sapiens) (P16591 whole entry, looked up): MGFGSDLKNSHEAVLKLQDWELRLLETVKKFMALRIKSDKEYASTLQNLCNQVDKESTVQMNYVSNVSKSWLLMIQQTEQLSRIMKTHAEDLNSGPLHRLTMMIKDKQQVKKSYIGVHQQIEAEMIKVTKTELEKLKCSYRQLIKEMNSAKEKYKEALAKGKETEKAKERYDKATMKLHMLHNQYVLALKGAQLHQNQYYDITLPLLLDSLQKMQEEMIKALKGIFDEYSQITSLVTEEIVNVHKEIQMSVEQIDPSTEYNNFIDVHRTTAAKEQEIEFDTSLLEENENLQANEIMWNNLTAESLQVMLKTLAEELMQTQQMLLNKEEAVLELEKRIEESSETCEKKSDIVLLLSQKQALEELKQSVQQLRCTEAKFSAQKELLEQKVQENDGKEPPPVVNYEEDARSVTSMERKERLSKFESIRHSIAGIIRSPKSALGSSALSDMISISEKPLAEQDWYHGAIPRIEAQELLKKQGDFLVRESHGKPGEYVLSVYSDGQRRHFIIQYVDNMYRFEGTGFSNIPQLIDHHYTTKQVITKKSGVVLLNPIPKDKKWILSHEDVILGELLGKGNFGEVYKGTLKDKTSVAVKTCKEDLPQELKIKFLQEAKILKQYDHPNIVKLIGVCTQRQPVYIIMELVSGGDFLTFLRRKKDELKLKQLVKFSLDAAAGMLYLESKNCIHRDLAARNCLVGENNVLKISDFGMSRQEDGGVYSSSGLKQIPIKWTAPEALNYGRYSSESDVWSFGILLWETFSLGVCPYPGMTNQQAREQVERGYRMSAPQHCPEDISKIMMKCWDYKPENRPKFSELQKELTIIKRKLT

Sequence of Epidermal growth factor receptor (Homo sapiens), P00533 [T790M] (P00533 whole entry T790M): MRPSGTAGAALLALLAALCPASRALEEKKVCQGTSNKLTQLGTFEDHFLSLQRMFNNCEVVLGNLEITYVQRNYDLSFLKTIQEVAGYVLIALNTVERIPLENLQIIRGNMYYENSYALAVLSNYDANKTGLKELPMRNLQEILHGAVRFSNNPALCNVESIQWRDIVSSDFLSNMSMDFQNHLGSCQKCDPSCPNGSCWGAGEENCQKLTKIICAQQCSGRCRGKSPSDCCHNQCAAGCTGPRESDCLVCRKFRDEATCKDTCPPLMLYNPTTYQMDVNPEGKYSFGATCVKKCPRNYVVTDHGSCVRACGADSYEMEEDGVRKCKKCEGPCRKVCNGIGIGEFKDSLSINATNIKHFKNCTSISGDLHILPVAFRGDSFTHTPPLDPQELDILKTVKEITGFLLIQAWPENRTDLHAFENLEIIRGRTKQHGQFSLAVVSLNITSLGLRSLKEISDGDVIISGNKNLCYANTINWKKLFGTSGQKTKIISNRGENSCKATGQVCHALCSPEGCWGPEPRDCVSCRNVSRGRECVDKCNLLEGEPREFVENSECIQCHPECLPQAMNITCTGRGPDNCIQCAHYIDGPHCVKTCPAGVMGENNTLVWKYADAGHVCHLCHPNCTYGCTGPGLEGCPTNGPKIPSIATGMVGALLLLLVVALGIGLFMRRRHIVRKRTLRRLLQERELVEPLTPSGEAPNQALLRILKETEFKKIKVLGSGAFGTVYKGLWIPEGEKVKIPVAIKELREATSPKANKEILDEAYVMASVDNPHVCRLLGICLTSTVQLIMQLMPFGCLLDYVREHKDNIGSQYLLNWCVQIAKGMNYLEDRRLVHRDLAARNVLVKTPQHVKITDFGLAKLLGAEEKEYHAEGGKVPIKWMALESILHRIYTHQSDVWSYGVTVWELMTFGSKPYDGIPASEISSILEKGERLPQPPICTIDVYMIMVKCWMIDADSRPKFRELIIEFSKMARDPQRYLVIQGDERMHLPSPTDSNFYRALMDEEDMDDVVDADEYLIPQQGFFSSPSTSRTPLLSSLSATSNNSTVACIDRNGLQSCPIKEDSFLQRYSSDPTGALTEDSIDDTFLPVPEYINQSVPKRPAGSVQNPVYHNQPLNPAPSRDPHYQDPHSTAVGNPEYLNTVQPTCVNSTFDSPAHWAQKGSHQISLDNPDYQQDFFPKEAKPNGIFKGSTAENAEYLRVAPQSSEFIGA

| Structure (SMILES) | inhibition [1] [%] | inhibition [2] [%] | inhibition [3] [%] | inhibition [4] [%] | inhibition [5] [%] | inhibition [6] [%] | inhibition [7] [%] | inhibition [8] [%] | inhibition [9] [%] | inhibition [10] [%] | inhibition [11] [%] | inhibition [12] [%] | inhibition [13] [%] | inhibition [14] [%] | inhibition [15] [%] | inhibition [16] [%] | inhibition [17] [%] | inhibition [18] [%] | inhibition [19] [%] | inhibition [20] [%] |
| --- | --- | --- | --- | --- | --- | --- | --- | --- | --- | --- | --- | --- | --- | --- | --- | --- | --- | --- | --- | --- |
| CC1=C(C(=O)Nc2ccc3[nH]nc(C)c3c2)C(c2ccc(C(F)(F)F)cc2)CC(=O)N1 (stereo not given) | -0.09 | 3.65 | -0.97 | 2.9 | 2.18 | 2.71 | 2.28 | 5.51 | 5.67 | 5.5 | 3.69 | 5.28 | 2.84 | 1.98 | 4.06 | 0.35 | 0.13 | 9.2 | 16 | 1.26 |
| O=C(O[C@H]1CN[C@H](C#Cc2cc3ncnc(Nc4ccc(OCc5cccc(F)c5)c(Cl)c4)c3s2)C1)N1CCOCC1 | 18 | 4.1 | 9.08 | 1.93 | 1.46 | 5.97 | 4.01 | 10.4 | 12.3 | 7.71 | 6.81 | 5.55 | 5.83 | 0.52 | 1.52 | 6.98 | 52.8 | 82.2 | 85.3 | 5.92 |
| COc1ccc(Nc2ncc(-c3ccccc3)o2)cc1OC | -1.98 | -0.33 | -0.29 | 0.89 | 2.73 | -1.2 | 1.63 | 2.72 | 1.61 | -1.69 | -1.55 | 2.4 | -5.15 | 2.84 | 6.24 | 0.01 | -2.56 | 6.4 | 8.57 | 0.47 |
